Bioassay records: PubChem BioAssay, several laboratories
The list is not random: actives were taken first. Their share in the collection is about 2.2%.
ADAM17 inh: ADAM17 inhibition, QFRET primary screen | 370,000 compounds, 0.83% hits | P78536 | AID 720648 | inhibition, % at 6.95 µM | recombinant ADAM17, EDANS/DABCYL FRET peptide cleavage;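 active = inhibition above the mean of compounds lying between control limits plus 3 SD, set per campaign, cut at about 8.5% in these data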;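 note: 0% = DMSO-only wells as the low control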
GC-A act: GC-A (human) enzyme activation; activation, % at 10 µM; AID 1671463; HEK293 GC-A cells, cGMP TR-FRET, EC30 ANP; 0% at EC30 ANP, 100% saturating ANP; P16066; 370,000 compounds, 0.14% hits; in the data active = activation above about 40%
KLK7 zymogen act: activators of human kallikrein-7 zymogen; P49862; purified proKLK7, EDANS-DABCYL substrate fluorescence; 100% is mature enzyme control, 0% vehicle; activation, % at 7 µM; 370,000 compounds, 0.9% hits; AID 652039;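 active = activation above the mean of all tested compounds plus 3 SD, computed per campaign excluding outliers beyond control limits, cut at about 13% in these data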
ADAM10 inh: ADAM10 inhibition, QFRET primary screen | O14672 | recombinant ADAM10, EDANS/DABCYL FRET peptide cleavage, 3 h | inhibition, % at 7 µM | 370,000 compounds, 0.62% hits | AID 720582;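 active = inhibition above a per-campaign cutoff equal to the mean of compounds falling between control-based bounds plus 3 SD, cut at about 20% in these data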;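 note: 0% = DMSO wells while the 100% control is not disclosed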
GC-B act: GC-B (human) receptor activation. AID 1920062. 370,000 compounds, 0.11% hits. activation, % at 10 µM. P20594. HEK293-GC-B cells, CNP EC30, cGMP TR-FRET; 0% at EC30 CNP, 100% saturating CNP;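 active = activation at 10 µM reaching about 35% in either raw or pattern-adjusted values, limit read from the data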
Target sequence (P20594 whole entry, looked up): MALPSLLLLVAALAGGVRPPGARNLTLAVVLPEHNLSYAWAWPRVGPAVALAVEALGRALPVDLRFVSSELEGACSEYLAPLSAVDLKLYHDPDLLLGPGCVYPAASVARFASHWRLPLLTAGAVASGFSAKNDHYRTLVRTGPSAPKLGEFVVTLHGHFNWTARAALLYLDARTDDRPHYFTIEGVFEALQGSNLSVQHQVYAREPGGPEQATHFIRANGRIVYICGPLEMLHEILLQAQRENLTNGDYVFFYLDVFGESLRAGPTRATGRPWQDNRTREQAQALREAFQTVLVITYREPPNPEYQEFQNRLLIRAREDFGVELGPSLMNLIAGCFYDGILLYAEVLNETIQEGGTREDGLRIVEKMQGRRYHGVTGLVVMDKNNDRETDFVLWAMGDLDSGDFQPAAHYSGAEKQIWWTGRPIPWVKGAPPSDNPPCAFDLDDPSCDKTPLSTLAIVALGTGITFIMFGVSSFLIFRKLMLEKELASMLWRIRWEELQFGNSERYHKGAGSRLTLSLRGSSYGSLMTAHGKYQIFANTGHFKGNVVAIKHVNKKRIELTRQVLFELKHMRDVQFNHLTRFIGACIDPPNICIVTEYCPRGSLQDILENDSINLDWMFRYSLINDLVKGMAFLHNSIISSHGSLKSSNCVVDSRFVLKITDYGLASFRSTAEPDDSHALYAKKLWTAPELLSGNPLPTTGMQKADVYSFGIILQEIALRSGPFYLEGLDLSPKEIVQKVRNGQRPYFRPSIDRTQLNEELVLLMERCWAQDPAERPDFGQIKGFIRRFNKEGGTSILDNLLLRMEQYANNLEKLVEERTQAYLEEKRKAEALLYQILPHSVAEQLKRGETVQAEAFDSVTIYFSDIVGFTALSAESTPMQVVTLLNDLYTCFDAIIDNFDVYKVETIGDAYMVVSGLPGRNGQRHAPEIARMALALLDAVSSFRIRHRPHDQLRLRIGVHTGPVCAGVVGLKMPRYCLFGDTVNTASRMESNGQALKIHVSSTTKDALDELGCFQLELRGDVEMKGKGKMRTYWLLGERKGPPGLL
ADAM10 confirm: confirmation of inhibitors of human ADAM10 | shares compounds with ADAM10 inh | ADAM10 QFRET peptide cleavage, EDANS fluorescence | inhibition, % at 6.95 µM | 2,100 compounds, 1% hits | AID 743208;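 active = inhibition above about 20% chosen separately for each screening run, limit read from the data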;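 note: 0% = DMSO wells and 100% = marimastat wells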
ADAM17 counter: inhibits human ADAM17 in ADAM10 exosite counter-screen; inhibition, % at 6.95 µM; ADAM17 QFRET peptide cleavage, EDANS fluorescence; 2,100 compounds, 0.5% hits; AID 743214; shares compounds with ADAM10 inh;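 active = mean triplicate inhibition above the solvent-only control wells' mean plus 3 SD, cut at about 12% in these data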;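 note: 0% = DMSO wells and 100% = marimastat wells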
ADAM10 counter: inhibits human ADAM10 in ADAM17 exosite counter-screen | 2,900 compounds, 47% hits | inhibition, % at 6.95 µM | AID 743256 | shares compounds with ADAM17 inh | recombinant ADAM10, EDANS/DABCYL FRET peptide cleavage, 3 h;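 active = mean inhibition over the triplicate runs exceeds the activity threshold set in the earlier primary screen, cut at about 20% in these data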;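 note: 0% = DMSO wells and 100% = marimastat wells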
ADAM17 confirm: confirmation of inhibitors of human ADAM17; shares compounds with ADAM17 inh; recombinant ADAM17, EDANS/DABCYL QFRET peptide cleavage; inhibition, % at 6.95 µM; 2,900 compounds, 65% hits; AID 743257;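 active = mean inhibition across replicates above the hit cutoff set in the primary screen, cut at about 8.5% in these data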;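 note: 0% = DMSO wells and 100% = marimastat wells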
Active calls of the source: *; i = inactive; / = no result shown.

SMILES	ADAM17 inh	GC-A act	KLK7 zymogen act	ADAM10 inh	GC-B act	ADAM10 confirm	ADAM17 counter	ADAM10 counter	ADAM17 confirm
CCc1cccc(CC)c1NC(=O)COC(=O)CC1c2ccccc2CCN1S(=O)(=O)c1ccc(F)cc1 (stereo not given)	14*	3	1	23*	0	2	0	6	2
COc1cc(/C=N/NC(=O)[C@H](Cc2c[nH]c3ccccc23)NC(=O)OCC(C)C)cc([N+](=O)[O-])c1O	16*	-6	0	32*	-16	5	0	13	7
O=C(c1cccs1)N1CC[C@H]2[C@H](CCCN2Cc2ccc(F)cc2)C1	-3	3	0	-7	6	/	/	/	/
NC(=O)[C@H]1CC2(CC(c3cccc(NC(=O)COc4ccc(Cl)cc4)c3)=NO2)CN1C(=O)c1ccc(Cl)cc1 (stereo not given in full)	14*	1	1	36*	-2	4	1	37*	22*
CCn1cc(CNC(=O)c2cccc([N+](=O)[O-])c2)c(C)n1	-2	-1	-1	-8	2	/	/	/	/
Cc1ccc(C(C(=O)NC2CCCCC2)N(Cc2ccccc2)C(=O)Cc2c[nH]c3ccccc23)o1 (stereo not given)	15*	-15	0	20*	-8	7	2	18	12*
COc1ccccc1NS(=O)(=O)c1cc(NC(=O)c2cc(F)c(F)c(F)c2F)ccc1N1CCOCC1	8.8*	-7	-1	22*	-6	11	3	43*	28*
Cc1ccccc1-n1c(SCC(=O)N/N=C/c2c(C)nn(-c3ccccc3)c2C)nc2ccccc2c1=O	11*	-1	0	21*	7	7	2	33*	16*
Cn1c(=O)c(-c2ccccc2)cc2ccccc21	-52	-5	0	-231	2	/	/	/	/
CCOC(=O)C1=NOC(C(=O)NC2CCCC2)(C(=O)C2CC2)C1 (stereo not given)	-3	3	0	-14	-4	/	/	/	/
CCC(=O)Nc1cccc(C2=NOC3(C2)C[C@@H](C(N)=O)N(C(=O)c2ccccc2C(=O)c2ccccc2)C3)c1 (stereo not given in full)	-5	-1	0	-11	-1	/	/	/	/
O=C(Oc1ccc2c3c(c(=O)oc2c1)CCCC3)c1cccs1	-263	4	-24	i	-5	/	/	/	/
Cc1ccccc1S(=O)(=O)Cc1ccc(C(=O)N2CCN(c3cccc(C)c3C)CC2)o1	9.0*	-3	0	22*	4	5	1	18	12*
O=C(NN1C(=O)C2C(c3ccccc3)C=CC(c3ccccc3)C2C1=O)c1ccccc1 (stereo not given)	6	-2	0	13	4	/	/	/	/
Cc1ccc(C2CC2C(=O)NNC(=S)Nc2cccc(Cl)c2)cc1 (stereo not given)	22*	-7	0	39*	8	7	1	24*	11*
Cc1ccc(C2=CC(=O)C[C@H](c3ccc(F)cc3)C2)cc1	12*	0	0	28*	6	2	1	22*	17*
O=C(Nc1ccccc1)OCCOc1ccc(Cl)cc1Cl	12*	1	1	32*	3	5	2	28*	15*
Cc1ccc(O)c(N=Cc2cc(Cc3ccccc3)cc([N+](=O)[O-])c2O)c1	19*	-4	0	38*	-8	0	2	22*	8
CCC[C@H]1[C@@H](NC(=O)NCC)CC[C@@]23CCCN2C(=O)CCC[C@@H]13	0	-1	/	3	0	/	/	/	/
CC(=O)Nc1ccc(C(/C=C/c2ccccc2)Cc2ccccc2)cc1 (stereo not given)	6	6	0	16	-1	/	/	/	/
O=C(COC(=O)c1cc(S(=O)(=O)N2CCCC2)ccc1O)Nc1ccc(SC(F)F)cc1	-6	0	0	-33	7	/	/	/	/
CC(C)(C)N(Cc1cn(CC2CCCCC2)nn1)S(=O)(=O)c1ccccc1Br	-1	-1	0	0	6	/	/	/	/
COC(=O)[C@]12C[C@H](CC(=O)NCCC(C)C)C(=O)N(Cc3cccc4ccccc34)C1=C[C@H](C(C)C)O[C@@H]2C1CC1	8.6*	-9	1	20*	0	12	4	34*	22*
CCOC(=O)[C@@]12CN(C(=O)OC(C)(C)C)CC=C1N(Cc1ccc(OC)cc1)C(=O)[C@H]2CC(=O)NCCCCc1ccccc1	8.7*	-3	1	22*	-11	6	2	19	10*
COc1ccc(-c2cc(C(=O)NN=C/C(C)=C/c3ccccc3)[nH]n2)cc1	0	-2	-3	5	-9	/	/	/	/
SMILES	ADAM17 inh	GC-A act	KLK7 zymogen act	ADAM10 inh	GC-B act	ADAM10 confirm	ADAM17 counter	ADAM10 counter	ADAM17 confirm
COc1ccc(-c2cc(=O)c3ccc(O)cc3o2)cc1	-72	-1	-6	-280	-5	/	/	/	/
COc1ccc2ccccc2c1C=NNC(=O)CN1CCN(Cc2ccccc2)CC1	-2	-6	0	-6	-2	/	/	/	/
O=C(OCC(=O)c1c[nH]c2ccccc12)c1cccc(S(=O)(=O)N2CCCCCC2)c1	12*	-1	-1	27*	0	8	2	18	8.7*
O=C(/C=C/C=C/c1ccccc1)CC1(O)C(=O)N(CCc2ccccc2)c2ccccc21 (stereo not given)	9.3*	3	1	21*	-1	5	3	36*	19*
CCOC(=O)c1ccc(NC(=O)COC(=O)c2cccc(Oc3ccccc3)c2)cc1	13*	-21	0	28*	7	9	3	27*	14*
COC(=O)C1CN(Cc2ccc(F)cc2)CCS(=O)(=O)N1Cc1cn(Cc2ccccc2)nn1 (stereo not given)	-1	-3	-1	1	-1	/	/	/	/
O=[N+]([O-])c1cc(Cl)cc(/C=N/NC(=S)Nc2ccc(S(=O)(=O)N3CCOCC3)cc2)c1O	17*	-13	0	35*	6	8	1	29*	18*
CCC(=O)NCCNc1nc2cc(C)c(C)cc2cc1C#N	-40	2	3	-145	0	/	/	/	/
